The structures appear in SMILES notation. Active and inactive are the calls of the source.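 How the source made its calls: active means inhibition of at least 60% at 114 µM in the USP2 gel assay; inconclusive means inhibition from 30% up to under 60% at 114 µM; inactive means inhibition under 30% at 114 µM.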

Ubiquitin carboxyl-terminal hydrolase 2 (Homo sapiens), sequence (O75604 whole entry, looked up): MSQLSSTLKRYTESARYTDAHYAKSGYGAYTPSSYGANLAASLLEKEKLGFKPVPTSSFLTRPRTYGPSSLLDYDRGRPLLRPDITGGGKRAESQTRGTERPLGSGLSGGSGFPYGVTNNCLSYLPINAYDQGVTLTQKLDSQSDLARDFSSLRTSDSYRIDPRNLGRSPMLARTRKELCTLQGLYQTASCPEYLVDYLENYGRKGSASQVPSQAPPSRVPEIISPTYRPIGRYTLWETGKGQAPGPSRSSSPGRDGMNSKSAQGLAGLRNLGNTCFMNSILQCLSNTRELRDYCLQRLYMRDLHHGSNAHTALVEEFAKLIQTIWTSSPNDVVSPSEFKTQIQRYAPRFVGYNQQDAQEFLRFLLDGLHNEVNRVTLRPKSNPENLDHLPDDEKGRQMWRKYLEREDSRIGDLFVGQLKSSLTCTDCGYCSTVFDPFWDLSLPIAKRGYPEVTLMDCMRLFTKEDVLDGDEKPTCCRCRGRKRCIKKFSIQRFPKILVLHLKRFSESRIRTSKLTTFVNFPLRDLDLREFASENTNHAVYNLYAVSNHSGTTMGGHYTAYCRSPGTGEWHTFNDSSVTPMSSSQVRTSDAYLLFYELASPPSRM

For this assay, the target named is Ubiquitin carboxyl-terminal hydrolase 2 (Homo sapiens) (UniProt O75604). Kind of assay: Inhibitors of USP1/UAF1: SAR in USP2 diubiquitin SDS-PAGE gel assay. To be noted: USP2 K63 diubiquitin cleavage, SDS-PAGE gel densitometry; series mostly up to 114 µM. An excerpt:
Deubiquitinating enzymes (DUBs) are a class of enzymes that can cleave isopeptide bond formed between the C-terminal carboxylate of ubiquitin and a lysine side-chain amino group on the target protein. Among them, ubiquitin specific proteases (USPs) constitute the largest DUB family. Human USPs are emerging as promising targets for pharmacological intervention because of their connection to a number of human diseases, including prostate, colon and breast cancer (1, 2), pediatric acute lymphoblastic leukemia (3), and familial cylindromatosis (4). The advantage of inhibiting USPs lies in the potential specificity of therapeutic intervention that can lead to better efficacy and reduce nonspecific side effects. In a collaboration between the University of Delaware and the NIH Chemical Genomics Center, a high-throughput screen assay was developed to screen for USP1/UAF1 inhibitors (5). […]
The inhibition assay contains 20 nM USP2, 2 microM K63 linked diubiquitin, and inhibitors at varied concentrations (0.08 microM - 114 microM). […] The intensity of the individual diubiquitin and monoubiquitin band was quantified using Quantity One 4.3.1 (Biorad, Hercules, CA). The percentage of the conversion was determined and used to calculate the reaction rate. […]
With `Cc1cnc(-c2ccccc2C(C)C)nc1NCc1ccc(-n2ccnn2)cc1`, the call was inactive.

Values taken from PubChem BioAssay AID651626 (National Center for Advancing Translational Sciences (NCATS), 2012).
